V-ATPase pH = regulators of yeast V-ATPase proton transport; S. cerevisiae, pHLuorin cytosolic pH fluorescence; response, % at 10 µM; 350,000 compounds, 0.37% hits; AID 504577; in the data active = response mostly above about 7.3%, no sharp cut-off; inactive = mostly below about 5.4%; note: actives read high
NLRP3 yeast inh = blocks the NALP3 inflammasome reconstituted in yeast; Yeast reconstituted NLRP3/ASC/caspase-1, beta-gal luminescence, 24 h; inhibition, % at 10 µM; 330,000 compounds, 0.39% hits;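 active = inhibition of 50% or more; inactive = inhibition below 50%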;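 note: plate controls were induced DMSO wells for no effect and uninduced yeast grown without galactose for full effect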
tim23-1 inh = inhibits growth of tim23-1 mutant yeast. inhibition, % at 20 µM. S. cerevisiae tim23-1 growth, BacTiter-Glo luminescence, 24 h. 330,000 compounds, 1.3% hits;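 active = growth inhibition of the mutant yeast at or above 50%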;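 note: temperature-sensitive mutant grown at 25 °C; plate controls were DMSO-treated mutant yeast for no effect and medium wells lacking yeast for full effect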
NALP1 inh = NALP1 inhibition | S. cerevisiae NALP1/ASC/caspase-1 growth, X-gal OD620, 72 h | inhibition, % at 10 µM | 280,000 compounds, 0.61% hits; in the data active = inhibition mostly above about 24%, no sharp cut-off; inactive = mostly below about 32%
TIM10 inh = TIM10 yeast growth inhibition; S. cerevisiae TIM10 strain growth, BacTiter-Glo luminescence, 24 h; inhibition, % at 10 µM; 330,000 compounds, 1.4% hits;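 active = inhibition of 40% or more at the single tested concentration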;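 note: wild-type TIM10 isogenic control strain grown at permissive 25 °C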
tim10-1 inh = tim10-1 yeast growth inhibition; 330,000 compounds, 2.2% hits; AID 463190; S. cerevisiae tim10-1 ts strain growth, BacTiter-Glo, 24 h; inhibition, % at 20 µM;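 active = inhibition of at least 40%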;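 note: mutant grown at 25 °C; 0% = DMSO wells with yeast and 100% = wells holding no yeast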
tim10-1 conf = confirmation of tim10-1 mutant yeast growth inhibitors; shares compounds with tim10-1 inh; S. cerevisiae tim10-1 ts strain growth, BacTiter-Glo, 24 h; inhibition, % at 20 µM; 7,400 compounds, 56% hits;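 active = inhibition of yeast growth at or above a set limit in either of two repeat tests at 20 µM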;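 note: tim10-1 mutant grown at permissive 25 °C to find synthetic lethal compounds; 0% = DMSO yeast wells and 100% = medium wells without yeast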
tim10 confirm = confirmation of TIM10 yeast growth inhibitors. shares compounds with TIM10 inh. S. cerevisiae tim10 strain growth, BacTiter-Glo luminescence, 24 h. inhibition, % at 10 µM. 4,600 compounds, 63% hits. AID 463215;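 active = inhibition of yeast growth at or above a set limit in either of two replicates at 10 µM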;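 note: this counterscreen used the strain with wild-type TIM10; 0% = yeast with DMSO and 100% = medium wells lacking yeast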
tim23-1 conf = tim23-1 yeast growth inhibition, confirmed. 4,400 compounds, 83% hits. shares compounds with tim23-1 inh. inhibition, % at 20 µM. S. cerevisiae tim23-1 growth, BacTiter-Glo luminescence, 24 h;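 active = inhibition above about 39% in either of two replicate wells at 20 µM, limit read from the data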;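 note: temperature-sensitive tim23-1 mutant grown at 25 °C; 0% = DMSO wells with yeast and 100% = medium wells without yeast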
The depositor's hits bear a star; x = no result given. In the library only some 4.2% were active in any assay of this set; here they are far more common.

SMILES	V-ATPase pH	NLRP3 yeast inh	tim23-1 inh	NALP1 inh	TIM10 inh	tim10-1 inh	tim10-1 conf	tim10 confirm	tim23-1 conf
Cc1cccc(NC(=O)c2cccc([N+](=O)[O-])c2O)c1C	7.3	x	x	x	x	x	x	x	x
CCOc1ccc(S(=O)(=O)N/N=C(\C)c2ccc3c(c2)OCO3)cc1	-1.0	11.4	27.4	10.6	7.5	16.4	x	x	x
CSc1n[nH]c2nc3c(c(=O)n12)C1(CCCC1)Cc1ccccc1-3	0.2	-46.4	52.7*	14.9	38.9	47.9*	50.7*	x	55.1*
N/C(=N\OC(=O)Cc1ccc(Cl)cc1)c1ccncc1	1.2	-3.1	9.2	2.1	-0.6	12.2	x	x	x
COC(=O)/C(=C/c1cn(C(C)=O)c2ccccc12)[N+](=O)[O-]	6.0	x	x	9.4	x	x	x	x	x
CCOC(=O)C1CCCN(C(=S)NC(=O)c2cc(Br)ccc2Cl)C1 (centres undefined)	-2.0	20.2	54.8*	x	37.4	40.0*	28.5	x	44.1*
Cc1ccc2c(c1)C(=O)C(=O)N2CC1COc2ccccc2O1 (centres undefined)	6.3	17.9	65.5*	17.0	18.4	41.0*	30.2	x	77.6*
COc1ccc(C(=O)Nc2ccc(C)cc2C(=O)c2ccccc2)cc1	-0.6	24.8	25.8	37.9	29.9	30.7	x	x	x
CCCN1C(=O)/C(=C/c2ccc(C)o2)SC1=Nc1ccc(OC)cc1	-2.6	30.8	-0.2	9.0	-5.0	-7.3	x	x	x
O=C(NC12CC3CC(CC(C3)C1)C2)c1ccc([N+](=O)[O-])o1	-2.1	33.2	63.8*	3.6	34.2	57.2*	66.8*	x	51.2*
CCN1/C(=C/c2ccc3cccc(C)c3[n+]2CC)Sc2ccccc21	0.8	6.3	68.1*	33.7*	76.8*	63.6*	73.7*	79.3*	72.3*
O=C(CCCN1C(=O)C(c2ccccc2)Oc2cccnc21)NCc1ccccc1F (centres undefined)	-0.9	2.2	12.4	6.4	15.9	19.5	x	x	x
CCOC(=O)[C@@H]1[C@H]2COc3cc(OC)ccc3[C@H]2N2C(=O)N(c3ccc(C(F)(F)F)cc3)C(=O)[C@]12C	3.6	46.6	83.8*	x	75.0*	77.0*	84.2*	73.5*	86.5*
CCC1(c2cccc(Cl)c2)NC(=O)N(Cc2cc(C(=O)OC)c(C)o2)C1=O (centres undefined)	-0.9	16.6	18.2	10.1	10.1	15.4	x	x	x
CSc1nnnn1-c1c(C)cccc1C	0.0	-20.0	-10.6	x	-10.9	-2.0	x	x	x
O=C(c1ccc(Cl)cc1)C(CN1CCCC1)c1ccccc1 (centres undefined)	2.3	23.6	56.8*	42.9*	46.3*	61.6*	26.1	51.0*	6.5
Cc1ccc(N(C)C(=O)c2ccc3c(Cl)c4c(nc3c2)CCC4)cc1C	-1.4	11.7	55.0*	32.8	20.8	41.1*	34.8*	x	55.8*
COc1ccccc1N1CCN(C(=O)c2cc3c(C)nc4ccccc4c3o2)CC1	3.1	21.8	54.2*	15.8	17.7	48.9*	16.5	x	33.5
OCCCNc1nc(-c2ccc(Cl)cc2)nc2ccccc12	-2.7	17.1	59.7*	1.7	33.7	43.3*	27.1	x	30.8
N#C/C(=C\c1cccnc1)C(=O)Nc1ccc(Cl)cc1	-1.1	14.1	75.7*	8.8	60.7*	60.8*	25.9	37.9*	66.0*
O=C(N/N=C/c1ccc([N+](=O)[O-])o1)C(O)c1ccccc1 (centres undefined)	-5.2	7.1	6.5	x	2.6	-8.3	x	x	x
COc1cc(NC(=O)CCc2c(C)nn(-c3ccc(N4CCOCC4)nn3)c2C)cc(OC)c1OC	-3.1	12.3	-3.0	-5.6	-5.0	7.4	x	x	x
COc1cccc2c1OC1(N3CCOCC3)CCCCC1C2C[N+](=O)[O-] (centres undefined)	-0.1	x	x	x	x	x	x	x	x
O=C(N/N=C/c1ccc(Br)cc1)c1ccccc1-n1cccc1	-1.4	9.0	54.1*	14.6	36.7	42.4*	37.0*	x	51.1*
Cc1ccc(C(=O)NNC(=S)NC(=O)c2ccccc2)cc1	0.2	47.2	21.4	x	25.3	-4.4	x	x	x
SMILES	V-ATPase pH	NLRP3 yeast inh	tim23-1 inh	NALP1 inh	TIM10 inh	tim10-1 inh	tim10-1 conf	tim10 confirm	tim23-1 conf
O=[N+]([O-])c1cc(Cl)cc2c1nc(NCCO)c1ccccc12	-0.5	8.5	54.8*	17.4	39.9	67.2*	50.4*	x	46.7*
CC(=O)/C=C/c1ccc2ccccc2n1	-4.2	33.1	70.6*	8.1	59.1*	65.2*	65.1*	59.6*	81.8*
Nc1ncc(-n2cncn2)c(-c2ccccc2)n1	-1.0	-5.3	6.5	5.4	-6.7	-9.3	x	x	x
O=[N+]([O-])c1ccccc1S(=O)(=O)Nc1ccc(S(=O)(=O)N2CCCC2)cc1	-3.4	9.9	-5.8	x	-7.5	-9.5	x	x	x
COc1ccc([N+](=O)[O-])c(S(=O)(=O)c2ccc(Cl)cc2)n1	10.2	34.6	52.6*	5.4	83.5*	74.5*	73.3*	93.6*	85.5*
CCCCSc1nc2ccccc2n1CC(=O)O	2.3	6.6	-3.3	3.3	-0.5	-11.0	x	x	x
Cc1c(NC(=O)c2ccc([N+](=O)[O-])o2)cccc1-c1nc2ncccc2o1	-2.4	12.6	52.7*	9.9	47.5*	48.8*	47.8*	52.7*	63.5*
O=C(CCN1CCC(c2ccccc2)C1)c1cccs1 (centres undefined)	9.3	41.4	4.3	0.2	3.3	12.9	x	x	x
CCc1cccc2c1NC(=O)C21N2CCCC2C(C(=O)c2ccc3ccccc3c2)C12C(=O)Nc1ccccc12 (centres undefined)	-3.2	20.0	50.6*	20.9	69.1*	64.8*	70.1*	70.8*	60.8*
O=C(Nc1ccc(N2CCOCC2)cc1)c1ccc([N+](=O)[O-])o1	2.9	7.8	55.0*	-2.4	26.0	55.3*	28.6	x	57.9*
O=c1nc2s/c(=C\c3ccco3)c(=O)n2nc1Cc1ccc(F)cc1	-0.5	11.2	53.3*	-13.7	78.1*	70.6*	75.6*	79.6*	-8.2
CCSc1nnc(-c2ccc(C)cc2)c2ccccc12	2.0	35.3	64.2*	44.8	43.8*	55.4*	48.7*	9.0	70.2*
Cc1ccc(-c2cc(-c3ccccc3[N+](=O)[O-])[nH]n2)c(O)c1	1.7	10.2	59.9*	3.1	43.6*	51.5*	41.8*	31.1*	66.5*
CC(=O)Nc1ccc(N=Cc2c(O)c(C(=O)Nc3ccccc3)cc3ccccc23)cc1	x	14.1	64.4*	-11.8	62.6*	48.8*	1.3	20.6	33.7
C=CCOc1ccccc1CN1CCC(C(=O)Nc2cccc(-c3ccn[nH]3)c2)CC1	0.6	-11.7	13.4	10.7	4.6	11.9	x	x	x
O=C(COC(=O)COc1ccc(Cl)cc1)NCCCc1ccccc1	0.9	17.6	15.9	x	2.6	2.1	x	x	x
